# Measured values as given in article PMC4336329 (PLoS ONE, 2015).
# Out of some 310,000 compounds screened, about 2,200 (0.71%) showed an effect of 50% or more. Effects have a minus sign here. The sample holds strong results, similar compounds and a random draw of the others, so the mix is not that of the screen.
# Target: human ether-à-go-go-related gene (hERG) potassium channel (human, UniProt Q12809)
# Experiment: primary screen, population patch clamp on CHO cells stably expressing hERG; higher = less effect of the substance
# human ether-à-go-go-related gene (hERG) potassium channel, sequence (Q12809 whole entry, looked up): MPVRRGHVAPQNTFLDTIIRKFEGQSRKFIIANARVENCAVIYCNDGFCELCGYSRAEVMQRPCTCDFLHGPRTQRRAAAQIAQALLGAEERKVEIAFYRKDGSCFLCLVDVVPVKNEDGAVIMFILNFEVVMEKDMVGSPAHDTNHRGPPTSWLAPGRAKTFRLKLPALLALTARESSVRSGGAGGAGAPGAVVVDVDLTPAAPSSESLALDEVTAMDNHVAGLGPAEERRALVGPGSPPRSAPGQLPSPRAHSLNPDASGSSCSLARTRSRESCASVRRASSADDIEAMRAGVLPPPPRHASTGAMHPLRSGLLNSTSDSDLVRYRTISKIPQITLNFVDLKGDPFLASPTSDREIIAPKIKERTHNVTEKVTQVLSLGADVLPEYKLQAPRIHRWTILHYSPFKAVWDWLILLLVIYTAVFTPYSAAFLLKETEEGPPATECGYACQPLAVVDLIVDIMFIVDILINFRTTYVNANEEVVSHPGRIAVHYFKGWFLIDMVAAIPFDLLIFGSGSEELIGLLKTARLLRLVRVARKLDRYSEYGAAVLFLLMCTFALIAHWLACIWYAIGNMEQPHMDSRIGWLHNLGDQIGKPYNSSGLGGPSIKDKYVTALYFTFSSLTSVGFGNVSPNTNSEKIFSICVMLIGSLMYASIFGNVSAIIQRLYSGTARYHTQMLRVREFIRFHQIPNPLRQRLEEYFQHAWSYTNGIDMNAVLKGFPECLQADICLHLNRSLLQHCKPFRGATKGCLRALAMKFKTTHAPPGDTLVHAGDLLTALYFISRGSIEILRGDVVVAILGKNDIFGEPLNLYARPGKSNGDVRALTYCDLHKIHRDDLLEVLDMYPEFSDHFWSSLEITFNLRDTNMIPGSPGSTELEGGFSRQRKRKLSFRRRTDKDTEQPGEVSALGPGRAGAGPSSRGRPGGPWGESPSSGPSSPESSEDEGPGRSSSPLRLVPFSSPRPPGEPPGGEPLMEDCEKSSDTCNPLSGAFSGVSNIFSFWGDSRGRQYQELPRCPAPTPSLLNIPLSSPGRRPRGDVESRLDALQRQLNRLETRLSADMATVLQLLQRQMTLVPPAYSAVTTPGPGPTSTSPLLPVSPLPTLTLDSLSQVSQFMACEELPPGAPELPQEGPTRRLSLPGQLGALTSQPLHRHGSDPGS
row,Structure (SMILES),"hERG current change (%, negative = inhibition) at 1uM"
1,O=C(O)C(=O)O.c1ccc(COc2ccc(OCCCCN3CCCCC3)cc2)cc1,-46.8%
2,c1cnc2ccc(C(c3nnnn3C3CCCCC3)N3CCN(C4CCCCC4)CC3)cc2c1 (stereo not shown),-87%
3,COc1ccc(C(=O)N/C(=C/c2cccs2)C(=O)NCCCn2ccnc2)cc1OC,0.585%
4,COc1cc(Cl)c(CN2CCC(CO)(CCOc3ccccc3)CC2)cc1OC,-85.1%
5,CCCCCCn1c(=O)[nH]c2c(c1=O)CCC2,11.6%
6,CN(C)C(=O)C1C2NC(=S)N(c3ccccc3)C1(C)Oc1ccccc12 (stereo not shown),2.05%
7,O=c1oc2cc(Oc3ccc(C(F)(F)F)cc3[N+](=O)[O-])ccc2c2c1CCCC2,7.24%
8,CC(C(=O)N1CCCC1)N(c1ccccc1)S(C)(=O)=O (stereo not shown),20.3%
9,CCN(CC)S(=O)(=O)c1ccc(NCCCn2ccnc2)c([N+](=O)[O-])c1,-7.58%
10,CCOc1ccc(CN2CCN(CCCc3ccccc3)CC2CCO)cc1 (stereo not shown),-80.9%
11,COc1ccc(CN2CCN(C(C)C)C(CCO)C2)cc1Cn1cccn1 (stereo not shown),12%
12,CC1CCCC(C)N1c1nnc(N)s1 (stereo not shown),10.6%
13,Br.N=c1n(CCN2CCOCC2)c2ccccc2n1Cc1ccccc1Br,-51.7%
14,COc1ccc(S(C)(=O)=O)cc1S(C)(=O)=O,12.3%
15,Cc1cc(-c2ccccc2)cc(-c2ccccc2)[n+]1CCc1ccccc1.[O-][Cl+3]([O-])([O-])[O-],-78.4%
16,CC(=O)c1ccccc1NC(=O)COC(=O)c1ccc2c(c1)nc(C)n2-c1ccccc1,20.6%
17,CC(C)CN1CCN(Cc2cccn2-c2ccccn2)CC1CCO (stereo not shown),-18.8%
18,Clc1cccc(OCCN2CCOCC2)c1.O=C(O)C(=O)O,5.84%
19,COc1ccc(CN2CCN(CC3CC3)CC2CCO)c(C)c1C (stereo not shown),13.2%
20,CC(CCc1ccccc1)NCC(O)COc1ccccc1 (stereo not shown),-6.95%
21,CCCCc1nn(-c2cc(Cl)ccc2OC)c2c1C(=O)CCC2,12.2%
22,CCCn1c2c(c(=N)c3c1CCC3)CCC2.I,8.15%
23,Cc1ccc(C(=O)c2c3ccc(C(F)(F)F)cc3[n+]([O-])n2CCC[NH3+])cc1.O=C([O-])C(F)(F)F,-64.4%

row,Structure (SMILES),"hERG current change (%, negative = inhibition) at 1uM"
1,CCCCCC(O)(CCN1CCCCC1)c1ccccc1.Cl (stereo not shown),-84.7%
2,Nc1nc(Cn2nnc(-c3ccccc3Cl)n2)nc(N2CCOCC2)n1,-25.9%
3,CC1CCc2c(sc(NC(=O)COC(=O)c3ccccc3NCc3ccco3)c2C#N)C1 (stereo not shown),12.9%
4,CCOC(=O)c1cc(S(=O)(=O)N2CCN(Cc3ccccc3)CC2)cn1C,7.46%
5,CCOC(=O)/C=C/C(=O)Nc1ccc(S(=O)(=O)Nc2cc(C)on2)cc1,10.3%
6,c1ccc(-c2cnnc(-c3ccccn3)n2)cc1,4.98%
7,O=S(=O)(c1ccc(Cl)cc1)N1CCN(C2CCCCCC2)CC1,1.61%
8,CCN(CC1CCCO1)C(=O)c1cc(COc2ccc(OC)cc2Cl)on1 (stereo not shown),5.36%
9,Cc1ccc(CN2C3CCCC2CC(NC(=O)Nc2cccc(F)c2)C3)cc1 (stereo not shown),-85.2%
10,CCCCn1c(N)c(N(CCOC)C(=O)c2ccc(-c3cccc(C(F)(F)F)c3)o2)c(=O)[nH]c1=O,10.2%
11,CN(C)CC(C)(C)CNC(C(=O)Nc1ccc(Cl)cc1C(F)(F)F)c1ccccc1 (stereo not shown),-72.3%
12,O=C(O)C1=C[C@H](C2CC2)C[C@H](OCCCCO)O1,12.3%
13,O=C(CCCCCn1c(SCc2ccncc2)nc2ccccc2c1=O)NCc1ccco1,-88.4%
14,COc1cc2c(cc1OC)C1Cc3ccc(OC)c(OC)c3C[N+]1([O-])CC2 (stereo not shown),14.1%
15,O=C(O)C1CSC(c2ccccc2)N1C(=O)c1ccco1 (stereo not shown),10%
16,Cc1ccc(CN2CCCC(C(=O)c3ccc4c(c3)OCO4)C2)cc1C (stereo not shown),-27.1%
17,OCCC1CN(C2CCN(c3ccccc3)CC2)CCN1Cc1ccc(F)c(F)c1 (stereo not shown),-71.1%
18,CCOc1ccc(CC(=O)NNC(=S)NC2CCCCC2)cc1OCC,7.2%
19,COCCN(C(=O)CSc1nc(-c2ccccc2)cn1N)c1c(N)n(Cc2ccccc2)c(=O)[nH]c1=O,3.04%
20,FC(F)(F)c1ccncc1-c1nnc(C2CCCCC2)o1,15.5%
21,COc1ccc(N(CC(=O)NC2CC3CCC2C3)S(=O)(=O)c2ccc(C)c([N+](=O)[O-])c2)cc1 (stereo not shown),10.2%
22,Clc1ccc2nc(C3CCN(Cc4nnnn4C4CCCCC4)CC3)[nH]c2c1,-16.2%
23,Br.CC1CC(C)CN(CC(=O)c2ccc(OC(F)F)cc2)C1 (stereo not shown),-96.1%

row,Structure (SMILES),"hERG current change (%, negative = inhibition) at 1uM"
1,CCCCCn1c(N2CCN(Cc3ccccc3)CC2)nc2c1c(=O)[nH]c(=O)n2C,-77%
2,O=C(c1cc(F)ccc1F)C1CCCN(C(=O)CSc2ccccn2)C1 (stereo not shown),-3.1%
3,O=C1CS/C(=N/N=C2C3CC4CC(C3)CC2C4)N1,-4.65%
4,CCOc1ccc(NC(=O)CN(C)C(=O)c2ccc(COc3ccccc3)cc2)cc1OCC,4.94%
5,Cc1cccn2c(=O)c3cc(C(=O)NCCN4CCOCC4)c(=N)n(CCc4ccccc4)c3nc12,-71.8%
6,CCCCn1c(N)c(N(C)C(=O)c2ccc(Br)o2)c(=O)[nH]c1=O,7.35%
7,O=C(NCCN1CCOCC1)/C(=C/c1ccc(Cl)cc1)NC(=O)c1ccccc1,-83.1%
8,CCN(CC)CCN1C(=O)c2ccccc2NC1c1ccc(C)cc1 (stereo not shown),-48.3%
9,COc1ccc(C2c3ccc4ccccc4c3Oc3ncn(CCCO)c(=N)c32)cc1 (stereo not shown),-40.6%
10,CCS(=O)(=O)N1Cc2ccccc2CC1C(=O)Nc1ncc(C)s1 (stereo not shown),7.83%
11,COc1ccc(C(=O)C2CCCN(Cc3cccc4c3OCO4)C2)cc1OC (stereo not shown),-29.3%
12,COc1ccc(C2c3ccc(O)cc3Oc3ncn(Cc4ccco4)c(=N)c32)cc1OC (stereo not shown),-75.9%
13,O=c1cc(CO)oc(CN2CCCC2)c1O,-2.54%
14,COC(=O)c1[nH]c2ccc(C)cc2c1NC(=O)NC1CCCCC1,9.66%
15,N/C(=N\OC(=O)CC1CCCCC1)c1cccc([N+](=O)[O-])c1,13.7%
16,N#Cc1cncc(-c2ccc3c(c2)OCCOCCOCCOCCOCCO3)n1,-95.2%
17,CCCN1CCN(CC(=O)Nc2nc3ccccc3s2)CC1,-17.9%
18,COc1ccccc1C(=O)Nc1c(C(=O)N(CCN(C)C)Cc2ccco2)oc2ccccc12,-27.4%
19,CCN1/C(=C/C=C/C=C/C=C/c2sc3ccccc3[n+]2CC)Sc2ccccc21.[I-],7.57%
20,CNc1nc(CC(C)=O)ns1,6.99%
21,CC(C(=O)Oc1ccc2c(c1)OCO2)N1C(=O)c2ccccc2C1=O (stereo not shown),-1.93%
22,Cc1ccc2oc(=O)cc(CN3CCN(C/C=C/c4ccccc4)CC3)c2c1,-53.7%
23,Nc1ccc(OCCc2ccccc2)cc1,11.5%

row,Structure (SMILES),"hERG current change (%, negative = inhibition) at 1uM"
1,N#Cc1nc(COc2cccc(Cl)c2)oc1NCCN1CCOCC1,-22.3%
2,CCOc1ccc(S(=O)(=O)N/N=C(\C)c2ccc(Cl)c(Cl)c2Cl)cc1,12.1%
3,CCn1cc(C(=O)NCCCN2CCCC(C)C2)c(=O)c2cc(S(=O)(=O)N3CCOCC3)ccc21 (stereo not shown),16.1%
4,Cc1nc(-c2ccc([N+](=O)[O-])cc2)nc2[nH]ccc(=O)c12,14.5%
5,Cn1c(=O)[nH]c(=O)c2c1nc(SCC(N)=O)n2Cc1cccc(Br)c1,4.47%
6,O=C(CN1CCCCCC1)Nc1ccc([N+](=O)[O-])cc1Br,10.1%
7,Cc1cccc(CN2C3=NCCCN3c3ccccc32)c1.Cl,-16.9%
8,Cc1ccc(N2C(=O)C3C4CC(=O)C(c5ccccc54)C3C2=O)cc1 (stereo not shown),4.46%
9,Cc1nonc1C1CCCN1C(=O)c1cc(COc2ccc(F)cc2Cl)on1 (stereo not shown),8.74%
10,c1ccc(CN2CCC(Nc3nc(-c4cccs4)nc4ccccc34)CC2)cc1,10.5%
11,Cc1cc(-c2nn(-c3ccccc3F)cc2CN2CCN(c3ccccn3)CC2)c(C)s1,10.2%
12,OCC1(CCOc2ccccc2)CCN(Cc2cc(Cl)ccc2O)CC1,-0.875%
13,O=C(CN1CCN(c2ccc(F)cc2)CC1)Nc1ccc(-n2cnnn2)cc1,8.42%
14,COc1cc(OC)cc(C(=O)Oc2ccc(/C=N/Nc3nc4ccccc4s3)cc2OC)c1,0.482%
15,CCOc1ccc(C(=O)CCC(=O)N2CCC(C(=O)OC)CC2)cc1,10.1%
16,Cc1ccc2cc(CN(Cc3ccco3)C(=O)C3CCCCC3)c(=O)[nH]c2c1C,6.2%
17,Cc1ccc(CN2C3CCCC2CC(NC(=O)c2ccc(F)cc2)C3)cc1 (stereo not shown),-77%
18,N=c1c(S(=O)(=O)c2ccc(Br)cc2)cc2c(=O)n3ccccc3nc2n1C1CCCC1,14.3%
19,COc1ccc(N(C(=O)c2ccc(F)cc2)C2=CC3CCC(C2)N3C)cc1.Cl (stereo not shown),-50.3%
20,Cc1ccc(CNC(=O)CN(Cc2ccccc2)S(C)(=O)=O)cc1,-3.4%
21,CN(C)CCCN(C(=O)c1ccc(Br)s1)c1nc2cc3c(cc2s1)OCO3.Cl,4.06%
22,Cc1oc(-c2ccccc2F)nc1CN1CCC(C(=O)NCc2ccco2)CC1,-9.53%
